Compounds with a hit are over-represented: about 3.2% of the library has one in this group of screens.
TSHR agonist – TSH receptor (human) agonism | P16473 | HEK293-CNG-TSHR cells (CNG channel as cAMP sensor), membrane potential dye, cAMP | Potency, µM (top dose mostly 57.1 µM), most hits filed as activators | actives 0.48% (n = 73,000) | AID 926; active = well fitted activation curve with a large enough effect in the main read-out, with a control signal flat, not every such curve was filed as active; inconclusive = small, poorly fitted or top-dose-only effect, or a change in a side signal; inactive = no such curve, though single readings can be large or run the other way; reference of the percent scale not stated here;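 note: the control signal comes from parental cells without the receptor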
Target sequence (P16473 whole entry, looked up): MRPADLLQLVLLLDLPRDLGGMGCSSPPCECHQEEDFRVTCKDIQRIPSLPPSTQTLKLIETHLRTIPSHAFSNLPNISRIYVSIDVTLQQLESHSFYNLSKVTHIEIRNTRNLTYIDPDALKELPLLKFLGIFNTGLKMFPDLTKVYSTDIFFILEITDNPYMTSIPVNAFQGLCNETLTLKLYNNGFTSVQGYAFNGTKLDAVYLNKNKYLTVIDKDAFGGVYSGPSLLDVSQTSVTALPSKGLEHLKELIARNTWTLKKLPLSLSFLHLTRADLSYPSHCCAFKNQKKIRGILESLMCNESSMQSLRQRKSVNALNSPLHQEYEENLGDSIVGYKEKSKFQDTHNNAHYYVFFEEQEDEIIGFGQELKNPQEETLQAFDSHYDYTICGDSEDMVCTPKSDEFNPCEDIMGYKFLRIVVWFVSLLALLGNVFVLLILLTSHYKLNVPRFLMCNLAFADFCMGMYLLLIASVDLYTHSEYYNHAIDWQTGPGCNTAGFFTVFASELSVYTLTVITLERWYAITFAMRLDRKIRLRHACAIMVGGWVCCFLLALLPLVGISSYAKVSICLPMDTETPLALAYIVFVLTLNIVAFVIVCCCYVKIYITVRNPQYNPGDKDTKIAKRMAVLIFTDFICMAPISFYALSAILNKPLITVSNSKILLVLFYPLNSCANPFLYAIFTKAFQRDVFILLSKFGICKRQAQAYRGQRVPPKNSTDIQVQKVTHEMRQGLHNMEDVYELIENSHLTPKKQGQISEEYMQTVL
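cAMP rise detected as CNG-channel membrane depolarization by fluorescent dye (emission 590 nm), 30 min after compound, following 60 min dye loading containing 100 uM RO 20-1724 at room temperature. Cells: TSHR/CNG HEK 293, with parental CNG HEK 293 as control.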
BRCT PPI red – BRCT-phosphoprotein interaction inhibition (red fluorophore); actives 0.03% (n = 75,000); P38398; BRCT-phosphopeptide binding, red fluorescence polarization; Potency, µM (titrated, usually from 76.9 µM), actives largely listed as inhibitors
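Fluorescence polarization: 100 nM His-tagged BRCA1 BRCT with 100 nM TAMRA-labelled phospho-BACH1 decapeptide, phosphate buffer pH 7.3 with 150 mM NaCl, DTT, 0.01% Tween 20; 12 min RT. Binding inhibition seen as FP decrease.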
HEK293 cAMP cs – counter-screen for TSHR agonists: cAMP increase in parental HEK293; parental HEK293 CNG cAMP sensor, membrane potential fluorescence; AID 938; actives 2.5% (n = 73,000); Potency, µM (series often up to 57.1 µM), hits mostly activators; note: nearly all actives have a fitted effect of over 55% in size
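Parental HEK 293 cells stably expressing a cAMP-gated CNG channel were loaded with membrane potential dye containing 100 uM RO 20-1724 for 60 min. Compound added for 30 min; depolarization read as fluorescence intensity at 590 nm.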
DNA Pol III inh – inhibitors of bacterial DNA polymerase III holoenzyme | actives 0.25% (n = 71,000) | Potency, µM (highest dose often 57.1 µM) | reconstituted DNA polymerase III holoenzyme replication, biochemical
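Reconstituted *E. coli* holoenzyme (0.35 nM Pol III, 1 nM beta, 154 nM SSB, 2 nM primase) was preincubated with compound for 15 min at RT. Synthesis on 1.4 nM ssM13Gori ran 35 min, then was stopped with PicoGreen/EDTA and read as dsDNA fluorescence.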
TsaE inh – inhibitors of E. coli YjeE (TsaE) | purified YjeE enzyme, qHTS inhibition assay | actives 0.05% (n = 71,000) | Potency, µM | P0AF67
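Purified YjeE (10 uM) with BODIPY Texas Red-labeled ADP probe (2 uM); compounds pin-transferred, 15 min at room temperature. Binding inhibition read as decreased fluorescence polarization; ADP titration as control.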
BRCT PPI green – BRCA1 BRCT-phosphoprotein interaction inhibition; Potency, µM (top dose mostly 76.9 µM), most hits filed as inhibitors; BRCA1 BRCT-phosphopeptide binding, green fluorescence polarization; P38398; AID 875; actives 0.05% (n = 75,000)
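Fluorescence polarization: His-tagged BRCT (~35 kDa BRCA1 C-terminus, 250 nM) bound to 100 nM fluorescein-labeled phosphorylated 10-aa BACH1 peptide, pH 7.3 phosphate buffer with DTT and Tween 20. Compounds incubated 12 min at room temperature; inhibition read as lowered polarization.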
A number is an active result; [ ] = remark or other dose. Unless noted, calls come from the whole dose curve; as a rule, active = well fitted curve in the direction sought with a large enough effect; inconclusive = small, poorly fitted or top-dose-only effect, or another doubt; inactive = no such curve, though single readings can be large; an effect the other way counts as inactive or inconclusive.

What do the screens show for `CC1=CC(=O)CC(C)(C)[C@]1(O)/C=C\C(C)=C\C(=O)O`?
TSHR agonist: inactive[11.4 µM]; BRCT PPI red: inactive[15.4 µM]; HEK293 cAMP cs: inactive[11.4 µM]; DNA Pol III inh: inactive[11.4 µM]; TsaE inh: inactive; BRCT PPI green: inactive[15.4 µM]

What do the screens show for `COC(=O)[C@@]1(Cc2ccc(OC)cc2)[C@H]2c3cc(C(=O)N4CCCC4)n(CCN4CCOCC4)c3C[C@H]2CN1C(=O)c1ccccc1`?
TSHR agonist: inconclusive; BRCT PPI red: inactive; HEK293 cAMP cs: 20µM; DNA Pol III inh: inactive; TsaE inh: inactive; BRCT PPI green: inactive

How did COC(=O)c1ccc(C(/C=C/[C@@H](C)C(=O)N(C)Cc2ccccc2)NC(=O)OCc2ccccc2)cc1 (some centres not stated) do in these assays?
TSHR agonist: inconclusive; BRCT PPI red: inactive; HEK293 cAMP cs: inconclusive; DNA Pol III inh: inactive; TsaE inh: inactive; BRCT PPI green: inactive

What do the screens show for `O=C(NC[C@@H](O)CO)c1c(I)c(C(=O)NC[C@@H](O)CO)c(I)c(N(CCO)C(=O)CO)c1I`?
TSHR agonist: inactive; BRCT PPI red: inactive; HEK293 cAMP cs: inactive; DNA Pol III inh: inactive; TsaE inh: inactive; BRCT PPI green: inactive

Results for Cc1ccc(Cl)cc1N ?
TSHR agonist: inactive; BRCT PPI red: inactive; HEK293 cAMP cs: inactive; DNA Pol III inh: inactive; TsaE inh: inactive; BRCT PPI green: inactive

What do the screens show for `CCC/C=C(\CCC)C(NC(=O)c1ccccc1)c1ccc(C(=O)OC)cc1` (configuration not stated)?
TSHR agonist: inconclusive; BRCT PPI red: inactive; HEK293 cAMP cs: 3.2µM; DNA Pol III inh: inactive; TsaE inh: inactive; BRCT PPI green: inactive

What do the screens show for `Cc1ccc(C)c(-n2c(SCC(=O)Nc3nnc(C)s3)nnc2-c2ccoc2C)c1`?
TSHR agonist: inconclusive; BRCT PPI red: inactive; HEK293 cAMP cs: 2.51µM; DNA Pol III inh: inactive; TsaE inh: inactive; BRCT PPI green: inactive

Results for C=CCn1c(SCC(=O)N2CCN(C(=O)c3ccco3)CC2)nc2sc(CC)cc2c1=O ?
TSHR agonist: inactive; BRCT PPI red: inactive; HEK293 cAMP cs: inactive; DNA Pol III inh: inactive; TsaE inh: inactive; BRCT PPI green: inactive

What do the screens show for `O=C(c1ccncc1)N1CCC2(CCCN(c3ccccn3)C2)CC1`?
TSHR agonist: inconclusive; BRCT PPI red: inactive; HEK293 cAMP cs: inconclusive; DNA Pol III inh: inactive; TsaE inh: inactive; BRCT PPI green: inactive

How did O=C(c1csnn1)N1CCC2(CC1)CN(c1cccc(-c3ccccc3)c1)C2 do in these assays?
TSHR agonist: inconclusive; BRCT PPI red: inactive; HEK293 cAMP cs: inconclusive; DNA Pol III inh: inactive; TsaE inh: inactive; BRCT PPI green: inactive

What do the screens show for `Cc1ccccc1CS(=O)(=O)Cc1ccc(C(=O)NCCCN2CCCC2=O)o1`?
TSHR agonist: inconclusive; BRCT PPI red: inactive; HEK293 cAMP cs: 4µM; DNA Pol III inh: inactive; TsaE inh: inactive; BRCT PPI green: inactive

Results for COc1cc2c(cc1OC)[C@@H]1C(=O)c3ccc4c(c3O[C@@H]1CO2)C=CC(C)(C)O4 ?
TSHR agonist: inconclusive; BRCT PPI red: inactive; HEK293 cAMP cs: 20µM; DNA Pol III inh: inactive; TsaE inh: inactive; BRCT PPI green: inactive

How did CCCc1cc(=O)oc2cc(C)c(CN3CCCC3)c(O)c12 do in these assays?
BRCT PPI red: inactive; HEK293 cAMP cs: inactive; DNA Pol III inh: inactive; TsaE inh: inactive; BRCT PPI green: inactive

How did O=C(NCc1cc(F)cc2c1OCCO2)[C@H]1C[C@@H]1[C@H](NP(=O)(c1ccccc1)c1ccccc1)c1ccccc1 do in these assays?
TSHR agonist: inconclusive; BRCT PPI red: inactive; HEK293 cAMP cs: inconclusive; DNA Pol III inh: inactive; TsaE inh: inactive; BRCT PPI green: inactive

How did O=C1CC2CS(=O)(=O)CC2N1c1ccc(Oc2ccccc2)cc1 (configuration not stated) do in these assays?
TSHR agonist: inactive; BRCT PPI red: inactive; HEK293 cAMP cs: inactive; DNA Pol III inh: inactive; TsaE inh: inactive; BRCT PPI green: inactive

Results for COc1ccccc1N(CCC#N)C(=O)CSc1ccc2c(c1)OCCO2 ?
TSHR agonist: 25µM; BRCT PPI red: inactive; HEK293 cAMP cs: inactive; DNA Pol III inh: inactive; TsaE inh: inactive; BRCT PPI green: inactive

How did Cc1ccc(S(=O)(=O)O)cc1C do in these assays?
TSHR agonist: inactive; BRCT PPI red: inactive; HEK293 cAMP cs: inactive; DNA Pol III inh: inactive; TsaE inh: inactive; BRCT PPI green: inactive
